# Reference: PubChem BioAssay (NCATS)
# Results filed as inconclusive are left out. A call without a number means that no potency is given here. Calls of active or inactive are those of the source. The call rests on the fitted dose curve; in most records, active means well fitted inhibition curve with a large enough effect; inconclusive means small, poorly fitted or top-dose-only effect; inactive means no such curve, though single readings can be large or run the other way.
# Columns and labels:
# [1] = tested on: Zika virus NS2B-NS3 protease (unlinked complex); assay: Primary screen GU Rhodamine qHTS for Zika virus inhibitors: Unlinked NS2B-NS3 protease assay (AID 1347159); further: nearly all actives have a fitted effect of over 60% in size
# Summary of the method: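 Buffer 10 mM Tris-HCl pH 8.0, 0.01% Tween 20. Unlinked protease 25 nM; compound preincubation 15 min, RT, protected from light. Substrate Rhod110, 1.5 microM; ~15% conversion in 15 min.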
# [2] = tested on: Zika virus NS2B-NS3 protease (linked construct); assay: Primary screen NINDS Rhodamine qHTS for Zika virus inhibitors (AID 1347160); further: nearly all actives have a fitted effect of over 55% in size
# Summary of the method: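 Aprotinin served as in-plate control. Conditions: 25 nM linked NS2B-NS3, pH 8.0 Tris buffer, titrated compounds, 15 min preincubation and 15 min reaction with 1.5 microM Rhod110 substrate at room temperature.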
# Potency means the concentration at half of the fitted maximal effect.
Compound,Potency [1],Potency [2]
CCC[C@H](N[C@H]1CCc2cc(F)cc(F)c2C1)C(=O)Nc1cn(C(C)(C)CNCC(C)(C)C)cn1,inactive,inactive
N#Cc1ccc(Nc2nc(-c3ccc(O)cc3O)cs2)cc1C(F)(F)F,10 µM (active),17.8 µM (active)
CC(C)c1c(O)ccc2c1CC[C@H]1C(C)(C)CCC[C@]21C,14.1 µM (active),22.4 µM (active)
O=C(Nc1ccc(Cl)cc1)c1ccccc1NCc1ccncc1,inactive,inactive
CC1(C)SCCN(S(=O)(=O)c2ccc(Oc3ccncc3)cc2)[C@H]1C(=O)NO,inactive,inactive
CN(CC1COCCO1)S(=O)(=O)Nc1ccc2ccc3ncc(-c4cnn(C)c4)cc3c(=O)c2c1 (stereo not drawn),inactive,inactive
COc1ccc2nc(-c3cc(OC)c(OC)c(OC)c3)cc(C(=O)NCC(=O)Nc3ccc(C(C)=O)cc3)c2c1,inactive,inactive
O=c1cc(N2CCN(c3cccc(C(F)(F)F)c3)CC2)[nH]c(=O)n1C1CCCCC1,inactive,inactive
C=C1C(=O)O[C@@H]2/C=C(\C)CC/C=C(\C)CC[C@@H]12,inactive,inactive
C=C[C@@]12COC(=O)C(=C)[C@@H]1[C@@H](O)[C@H](C(=C)C(=O)OC)[C@@H](O)C2,inactive,inactive
C=C1C(=O)O[C@H]2C[C@@H](C)[C@@H]3CCC(=O)[C@@]3(C)C[C@H]12,inactive,inactive
CC1=C(C(=O)Nc2cc(Cl)ccc2Cl)C(c2ccco2)C2=C(CCCC2=O)N1 (stereo not drawn),inactive,inactive
COC1=CC(=O)C[C@@H](C)[C@@]12Oc1c(Cl)c(OC)cc(OC)c1C2=O,inactive,inactive
COc1ccc(C2(CNC(=O)c3ccc(NC(=O)c4ccco4)cc3)CCOCC2)cc1,inactive,inactive
O=C(NCCCn1ccnc1)c1cc(-c2ccco2)on1,inactive,inactive
Cc1ccc(O)cc1Nc1ccnc(Nc2cccc(C(N)=O)c2)n1,inactive,inactive
Cn1sc(=O)n(Cc2ccccc2)c1=O,inactive,inactive

Compound,Potency [1],Potency [2]
C=C1CC[C@@H]2[C@](C)(CO)[C@H](O)CC[C@@]2(C)[C@@H]1CC(O)C1=CCOC1=O (stereo partly drawn),inactive,inactive
Cc1[nH]c(/C=C2\C(=O)Nc3cc(-c4ccccc4)ccc32)c(C)c1CCC(=O)O,1.78 µM (active),2.24 µM (active)
COc1ccc(NC(=O)c2ccc(C(=N)N(C)C)cc2)c(C(=O)Nc2ccc(Cl)cn2)c1,inactive,inactive
C=CCc1ccc(OC(C)Cc2ccc(OC)c(OC)c2)c(OC)c1 (stereo not drawn),inactive,inactive
C=C1CC[C@@H]2[C@](C)(CO)[C@H](O)CC[C@@]2(C)[C@@H]1C/C=C1/C(=O)OCC1OC(=O)/C(=C/CO)C(O)C[C@@H]1C(=C)CC[C@@H]2[C@](C)(CO)[C@H](O)CC[C@]21C (stereo partly drawn),inactive,inactive
C=CC(=O)N1CCCC(n2nc(-c3ccc(Oc4ccccc4)cc3)c3c(N)ncnc32)C1 (stereo not drawn),inactive,inactive
CC(C)CC(=O)c1c(O)cc2c(c1O)C(CC(C)C)C1=C(O2)C(C)(C)C(=O)C(C)(C)C1=O (stereo not drawn),8.91 µM (active),7.82 µM (active)
C=C1C(=O)O[C@@H]2C[C@@]3(C)C[C@@H](O)C[C@H](C)C3=C[C@H]12,inactive,inactive
COc1ccc2c(c1O[C@H]1CCNC1)CCC2,inactive,inactive
CCN1C(C)(C)CC(Oc2ccc(C(=O)Nc3ccc(NC(=O)Nc4cc(C(C)(C)C)on4)cc3)nc2)CC1(C)C,inactive,inactive
Fc1ccc(-c2nc(-c3c(F)cccc3F)[nH]c2-c2ccncc2)cc1,inactive,inactive
COc1ccc(C[C@H]2COC(=O)[C@@H]2Cc2ccc(O[C@@H]3O[C@H](CO)[C@@H](O)[C@H](O)[C@H]3O)c(OC)c2)cc1OC,inactive,inactive
CCN1CCN(Cc2ccc(NC(=O)c3ccc(C)c(Oc4ncnc5[nH]c(C)cc45)c3)cc2C(F)(F)F)CC1,inactive,inactive
O=S1(=O)CCN(Cc2cc(NCC3CCOCC3)c3[nH]c(-c4ccccc4)cc3c2)CC1,inactive,inactive
CC(C)n1cnc2c(-c3cnc(N)nc3)nc(N3CCOCC3)nc21,inactive,inactive
CC(C)=CCCC1(C)/C=C/C(OC(=O)C=C(C)C)C(C)(O)/C=C/C(=O)/C(CO)=C\C1 (stereo not drawn),inactive,inactive
COc1c(C)cnc(Cn2cc(C#CCC(C)(C)O)c3c(Cl)nc(N)nc32)c1C,inactive,inactive
